# Out of some 16,000 compounds screened, about 5,700 (36%) were called active. Another 24% or so got no clear call; they are omitted. This is one part of the list. Values without a mark were called inactive. Calls follow the shape of the dose curve; as a rule, active = well fitted curve in the direction sought with a large enough effect; inconclusive = small, poorly fitted or top-dose-only effect, or effect the other way; inactive = no such curve, though single readings can be large or run the other way.
# Target: Cytochrome P450 1A2 (Homo sapiens) (UniProt P05177)
# Sequence (P05177 whole entry, looked up): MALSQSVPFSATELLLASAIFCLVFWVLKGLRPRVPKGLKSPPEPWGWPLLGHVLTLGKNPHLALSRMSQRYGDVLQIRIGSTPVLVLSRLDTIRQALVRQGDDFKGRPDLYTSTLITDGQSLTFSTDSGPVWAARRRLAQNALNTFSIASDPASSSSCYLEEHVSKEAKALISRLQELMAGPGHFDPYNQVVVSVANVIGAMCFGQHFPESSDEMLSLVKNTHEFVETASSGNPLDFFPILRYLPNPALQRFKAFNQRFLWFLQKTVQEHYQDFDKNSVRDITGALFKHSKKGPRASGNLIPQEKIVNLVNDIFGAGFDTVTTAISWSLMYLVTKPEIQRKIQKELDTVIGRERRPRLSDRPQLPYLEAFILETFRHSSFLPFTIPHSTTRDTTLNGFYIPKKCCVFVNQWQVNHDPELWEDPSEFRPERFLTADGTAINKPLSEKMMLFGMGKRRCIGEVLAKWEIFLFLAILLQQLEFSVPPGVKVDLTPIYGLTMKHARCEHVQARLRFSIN
# Assay: Cytochrome panel assay with activity outcomes
# Settings: recombinant CYP, pro-luciferin dealkylation, luminescence, p450-cyp1a2; series mostly up to 57.1 µM; activity, negative = inhibition: at the top concentration
# % is scaled to controls: 0 for no effect and ±100 for the full control effect.
Structure (SMILES),AC50,"activity, negative = inhibition"
Cc1cccc(C(=O)N2CCC(c3nc(-c4ccc(S(=O)(=O)N5CCOCC5)cc4)no3)CC2)c1,,1.35%
COc1ccc2c(c1)Cc1cc(N=[N+]([O-])c3ccc4c(c3)Cc3cc(OC)ccc3-4)ccc1-2,1.58 µM (active),
CC(C)(C)C(=O)Nc1ccnc(-c2cccnc2)n1,2.24 µM (active),
Cc1ccccc1OCCNc1ccc(C(F)(F)F)cc1[N+](=O)[O-],0.891 µM (active),
CCn1c(=O)cc(SCC(=O)Nc2cc(OC)c(OC)c(OC)c2)c2ccccc21,,-28.7%
NS(=O)(=O)c1ccc(N=C2C(=O)Nc3ccccc32)cc1,,-12.7% [at 2.29 µM]
FC(F)(F)c1ccccc1-c1nc(N2CCNCC2)c2ccccc2n1,10 µM (active),
CC(/C=N/NC(=O)Cc1cccs1)=C\c1ccco1,11.2 µM (active),
Cc1cc(C)c(S(=O)(=O)NNC(=O)C2CCN(Cc3ccccc3)CC2)c(C)c1,,-1.29%
Cc1ccc(NC(=O)C2(NC(=O)c3cccc(N4C(=O)CSC4c4ccccc4)c3)CCCCC2)cc1 (centres undefined),,-7.8%
COc1cccc(C=NC=Nc2cccc(OC)c2)c1,1 µM (active),
N#C/C(=C\Nc1ccccn1)C(=O)C1CC1,1.26 µM (active),
CN(C(=O)Cn1nnc(-c2cccc(C(F)(F)F)c2)n1)C1CCCCC1,,-15.3%
N#Cc1ccc(C(=O)Nc2ccc(N3CCN(C(=O)c4ccco4)CC3)cc2)c(F)c1,,21.3%
c1ccc2sc(N3CCN(Cc4ccc5c(c4)OCO5)CC3)nc2c1,1 µM (active),
N#Cc1c[nH]n2c(=O)c3c(nc12)CCCC3,,-18.5%
COc1cc2ccccc2cc1C(=O)Nc1ccc(S(=O)(=O)Nc2cc(C)on2)cc1,25.1 µM (active),
O=C(Nc1nnc(CCS(=O)(=O)c2ccc(Br)cc2)s1)c1ccc([N+](=O)[O-])cc1,,0.122%
Cc1n[nH]c(=O)[nH]c1=O,,-6.49% [at 25.6 µM]
NC(N)=N/N=C\c1ccc(C2CCNCC2)cc1,,-12% [at 2.29 µM]

Structure (SMILES),AC50,"activity, negative = inhibition"
Cc1snc(SCC(=O)N/N=C(\N)COc2cccc(C(F)(F)F)c2)c1C#N,12.6 µM (active),
Cc1ccc(NC(=S)c2nc3ccccc3s2)cc1,0.562 µM (active),
CC(=O)NNC(=O)C(O)(c1ccccc1)c1ccccc1,,11.7%
c1c[nH]c(CN2CCN(Cc3ncc[nH]3)CC2)n1,,0.981% [at 11.4 µM]
CCn1c(=O)c2c(O)cc(=O)oc2c2ccccc21,11.2 µM (active),
Cc1oc(-c2ccccc2)cc1C(=O)Nc1ccc(N(C)C)cc1,1.41 µM (active),
N#Cc1cccc(-c2cncnc2NCc2cccnc2)c1,5.01 µM (active),
CC12CC[C@@H]3c4ccc(OP(=O)(O)O)cc4CCC3C1CCC2=O (some centres undefined),,-13.4% [at 2.29 µM]
CSC1(SC2=NCCN2)SC2(NCCN2)S1,0.398 µM (active),
Cc1ccc(C(C(=O)NC2CCCCC2)N2CCN(C(=O)c3ccco3)CC2)cc1 (centres undefined),,16.9%
CCOc1ccccc1NC(=O)CCC(=O)O,,0.745%
c1cc(CSSCc2ccncc2)ccn1,2 µM (active),
COc1ccccc1CNc1ncnc2ccc(-c3ccc(C(=O)N(C)C)cc3)cc12,12.6 µM (active),
CC(C)=CC(=O)Nc1nnc(C(C)C)s1,15.8 µM (active),
CCOc1cc2[nH]c(=O)n(CCC(=O)NCc3ccc(OC)cc3)c(=O)c2cc1OCC,,-12.3%
CN(C)c1ncc2nc(-c3ccccc3)c(=O)n(C)c2n1,1 µM (active),
CCNCCCNCCCNCCCNCC,,-9.81%
C[C@H](c1ccccc1)N1C(=O)[C@H]2[C@@H]3[C@H](O)[C@H](O)CC(=O)[C@H]3CC[C@H]2C1=O,,-6.45% [at 11.4 µM]
COc1ccc(S(N)(=O)=O)cc1C(=O)NCCCN1CCN(c2ccc(C)cc2)CC1,,-4.28%
N#CCSc1ncnc2c1cnn2CCO,15.8 µM (active),

Structure (SMILES),AC50,"activity, negative = inhibition"
Cc1ccc(S(=O)(=O)NNc2ccccc2)cc1,2.82 µM (active),
CC1=CC(=C2C(=O)c3ccccc3C2=O)C=C(C)N1Cc1ccco1,1.58 µM (active),
CCc1ccc(NC(=O)CS(=O)CC(=O)NCCCc2ccccc2)cc1 (centres undefined),,-19.7%
c1cc(CNCCN2CCNCC2)ccn1,,-16% [at 11.4 µM]
Cc1cc2c(c(=O)o1)[C@@H](O)[C@H]1O[C@@H]1C2=O,,-3.99% [at 11.4 µM]
COc1ccccc1/C=N/NC(=O)CC(=O)Nc1ccc(Cl)c(Cl)c1,1.78 µM (active),
Nc1nc(N)nc(CCCc2nc(N)nc(N)n2)n1,,-16.3% [at 11.4 µM]
O=C(O)c1ccc(SSc2ccc(C(=O)O)cn2)nc1,3.16 µM (active),
CCCCN1C(=O)C(NC(=O)C2CC2)(C(F)(F)F)C2=C1CC(C)(C)CC2=O (centres undefined),,14.5%
COc1cc(/C=C\c2ccc(OC)cc2OC)cc(OC)c1,0.794 µM (active),
COc1ccc(-n2c(=O)[nH]cc(C(=O)Nc3ccc4c(c3)OCCO4)c2=O)cc1,,-16.7%
CC(C)c1ccc(/C=C2\C=C(c3ccc4ccccc4c3)OC2=O)cc1,,-24.7% [at 2.29 µM]
O=C(Oc1ccccc1)N1CCC2(CCCN(c3ccc(-c4ccccc4)cc3)C2)CC1,,10.2%
COc1ccc2[nH]cc(CCNc3ncncc3-c3cccc(NS(C)(=O)=O)c3)c2c1,12.6 µM (active),
C[C@@H](C(=O)O)c1ccc(C(=O)c2cccs2)cc1,,-10.6% [at 25.6 µM]
CC1(C)CCC=[N+]1[O-],,-0.975%
O=C(N/N=C/c1ccc(OCc2ccccc2)cc1)c1cccs1,3.16 µM (active),
C[N+](C)(C)c1cc2c(nn1)Nc1ccccc1S2,2 µM (active),
Cc1cc(C)c(S(C)(=O)=O)c(Oc2ccc(F)cc2)n1,10 µM (active),

# Source: PubChem BioAssay AID1851 (National Center for Advancing Translational Sciences (NCATS), 2009)
